We go through two compounds from PubChem BioAssay AID2283131 (EPA ToxCast).

Each structure is given as a SMILES string. Inconclusive results are not listed. Calls of active or inactive are those of the source. Rule for the calls: active = hit-call score of the fitted dose curve at least 0.9, where 1 is the maximum; inconclusive = response in the unintended direction; inactive = score below 0.9.

For the test, the target named is human Bruton's Tyrosine Kinase (BTK), BTK (gene 695) (UniProt Q06187). The test can be described thus: NVS_ENZ_hBTK: NovaScreen (NVS) Enzymatic Assay for human Bruton's Tyrosine Kinase (BTK). As to the method: NVS_ENZ_hBTK is a biochemical, single-readout assay that uses extracted gene-proteins in a cell-free assay. Measurements were taken 1 hour after chemical dosing in a 96-well plate.NVS_ENZ_hBTK is one of one assay component(s) measured or calculated from the NVS_ENZ_hBTK assay. It is designed to make measurements of enzyme activity, a form of enzyme reporter, as detected with fluorescence intensity signals by Fluorescence and electrophoretic mobility shift technology.Data from the assay component NVS_ENZ_hBTK was analyzed into 1 assay endpoint. This assay endpoint, NVS_ENZ_hBTK, was analyzed in the positive analysis fitting direction relative to DMSO as the negative control and baseline of activity. Using a type of enzyme reporter, loss-of-signal activity can be used to understand changes in the enzymatic activity as they relate to the gene BTK. Furthermore, this assay endpoint can be referred to as a primary readout, because this assay has produced multiple assay endpoints where this one serves a enzymatic activity function. To generalize the intended target to other relatable targets, this assay endpoint is annotated to the kinase intended target family, where the subfamily is non-receptor tyrosine kinase. […]
Chain of human Bruton's Tyrosine Kinase (BTK), BTK (gene 695) (Q06187 whole entry, looked up): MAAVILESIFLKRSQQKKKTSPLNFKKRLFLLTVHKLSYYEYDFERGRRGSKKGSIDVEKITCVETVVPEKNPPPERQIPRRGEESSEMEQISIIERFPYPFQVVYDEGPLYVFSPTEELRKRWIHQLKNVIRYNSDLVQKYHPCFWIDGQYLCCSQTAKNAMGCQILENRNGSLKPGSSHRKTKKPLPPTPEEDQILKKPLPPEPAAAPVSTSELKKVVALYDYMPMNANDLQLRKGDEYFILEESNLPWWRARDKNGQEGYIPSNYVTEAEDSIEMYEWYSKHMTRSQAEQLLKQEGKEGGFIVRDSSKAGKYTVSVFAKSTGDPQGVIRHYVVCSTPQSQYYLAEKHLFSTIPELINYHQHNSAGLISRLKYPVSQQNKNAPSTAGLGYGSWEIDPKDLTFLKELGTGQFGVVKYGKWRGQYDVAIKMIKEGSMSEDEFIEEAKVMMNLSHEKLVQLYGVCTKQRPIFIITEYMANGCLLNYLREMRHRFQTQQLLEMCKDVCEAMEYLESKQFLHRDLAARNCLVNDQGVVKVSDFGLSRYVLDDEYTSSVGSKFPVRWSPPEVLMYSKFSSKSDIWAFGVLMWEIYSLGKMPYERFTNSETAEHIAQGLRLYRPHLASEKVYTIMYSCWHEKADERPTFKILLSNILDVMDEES

As a reminder, the AC50 is the concentration giving half of the maximal activity seen. For `S=C([S-])NCCNC(=S)[S-].[Mn+2]`, the AC50 was 45.5 µM (active).
For `COCCO`, the outcome was inactive.
